Screens as filed in PubChem BioAssay.
Hits are enriched below; roughly 2.6% of the tested compounds scored in any of these assays.
Anthrax LT inh = anthrax lethal toxin internalization inhibition; Cells, anthrax lethal toxin internalization, FRET ratio (460/530); Potency, µM (highest dose often 40 µM), for inactives: at the top dose activity change, negative = inhibition, most hits filed as inhibitors; 0.67% of 70,000 active; also: % is scaled to controls: 0 for no effect and ±100 for the full control effect; nearly all actives have a fitted effect of over 50% in size
SmPrx2 inh = blocks S. mansoni peroxiredoxin 2 enzymatic activity. Potency, µM. S. mansoni Prx2 activity coupled to TGR/GSH (TGR is thioredoxin glutathione reductase), NADPH fluorescence loss, qHTS. 0.07% of 65,000 active
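Prx2 inhibition was measured as reduced NADPH consumption when electrons flowed from NADPH through TGR and glutathione to Prx2 and H2O2. Plates were read kinetically over 8 min; enzyme reagents were held at 4 deg C during dispensing.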
AmpC nodet inh = AmpC beta-lactamase inhibition, detergent-free assay. Potency, µM (highest dose often 28.7 µM), for inactives: top-dose activity change, negative = inhibition. 1.8% of 71,000 active. AmpC nitrocefin hydrolysis, absorbance 480 nm, no detergent; also: % of control where 0% means no effect
Target sequence (P00811 whole entry, looked up): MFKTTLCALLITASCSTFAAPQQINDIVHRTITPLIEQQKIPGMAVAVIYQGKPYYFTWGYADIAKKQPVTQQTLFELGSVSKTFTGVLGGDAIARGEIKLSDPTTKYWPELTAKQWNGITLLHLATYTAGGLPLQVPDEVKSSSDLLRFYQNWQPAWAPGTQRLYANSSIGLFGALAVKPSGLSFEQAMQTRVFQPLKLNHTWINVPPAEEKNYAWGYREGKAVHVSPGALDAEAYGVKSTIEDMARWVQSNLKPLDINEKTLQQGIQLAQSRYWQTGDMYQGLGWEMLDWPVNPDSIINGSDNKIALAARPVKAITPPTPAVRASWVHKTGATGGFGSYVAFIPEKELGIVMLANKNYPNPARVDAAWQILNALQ
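AmpC, 20 mM phosphate pH 7.0; 15 min cpd preinc, RT; start with nitrocefin (800 uM stock); A480 kinetic read, 20 s intervals, 4 min. No-enzyme wells = negative control.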
AmpC det inh = blocks E. coli AmpC beta-lactamase in presence of detergent; purified AmpC, nitrocefin hydrolysis with detergent; P00811; 0.09% of 71,000 active; AID 584; Potency, µM (titrated, usually from 28.7 µM), for inactives: at the highest dose activity change, negative = inhibition; active = well fitted curve in the direction sought with a large enough effect; inconclusive = small, poorly fitted or top-dose-only effect; also: % is scaled to controls: 0 for no effect and ±100 for the full control effect
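E. coli AmpC (5.3 nM) in 20 mM phosphate pH 7.0 with 0.01% Triton X-100, preincubated 15 min RT with compound; nitrocefin (2 uL of 800 uM stock) hydrolysis followed by 480 nm absorbance every 20 s over 4 min.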
Active calls of the source: *; u = inconclusive; x = no result shown; ! = not active in a repeat; [ ] = remark or other dose. Unless noted, calls follow the shape of the full dose curve. Potency is read from the fitted curve at half-maximal effect.

SMILES	Anthrax LT inh	SmPrx2 inh	AmpC nodet inh	AmpC det inh
C[C@H](N)C1CCC(C(=O)Nc2ccncc2)CC1 (stereo not given in full)	6.0%	>57	-9.7%	-1.4%
C=CC(=O)OCC(CO)(COC(=O)C=C)COC(=O)C=C	u	x	61.0%	-0.2%
CN(C)c1ccc(-c2nc(Nc3ccncc3)c3ccccc3n2)cc1	12.6µM*	>57	35.3%	8.6%
C=CC1=C(C)C2=NC1=CC1=NC(=CC3=NC(=CC4=NC(=C2)C(C)=C4CCC(=O)O)C(CCC(=O)O)=C3C)C(C=C)=C1C.[Zn]	15.8µM*	>57	78.0%	-12.4%
CC1CCC(C(C)C)C(OC(=O)COC(=O)c2ccc(=O)[nH]c2)C1 (stereo not given)	12.6µM*	>57	54.0%	-7.8%
COc1ccc(-c2[nH]ncc2-c2cnn(-c3ccccc3)c2)c(O)c1	12.6µM*	>57	-15.8%	8.8%
O=C(NCc1ccc2c(c1)OCO2)c1ccc2c(=O)n(C3CCCC3)c(=O)[nH]c2c1	u	>57	7.94µM*	-2.1%
COc1ccc(C2CC(c3ccccc3C)n3nc(N)nc3N2)cc1 (stereo not given)	2.6%	>57	3.98µM*[single pt active]	16.7%
Nc1nc2c(c(=O)[nH]1)CN(CCCN1CCOCC1)CN2	u	u	7.7%[5.75 µM]	-2.3%[5.75 µM]
COc1ccc(OC)c(C2CC(=O)N3CN(c4ccccc4)CSC3=C2C#N)c1 (stereo not given)	-15.0%	>57	8.4%	13.0%
C=C1CC[C@@H]2[C@](C)(CC[C@@H](O)[C@]2(C)CO)[C@@H]1C/C=C1/C(=O)OC[C@H]1O	u	>57	3.3%	11.5%
CC(=O)OCC1=C(C(=O)O)N2C(=O)[C@@H](NC(=O)Cc3cccs3)[C@@H]2SC1	-2.7%[3.58 µM]	>57	-8.5%[12.8 µM]	-7.6%[12.8 µM]
CCCN1C(=O)c2cc(C(=O)NC3CCCC3)ccc2C1O (stereo not given)	-10.4%	>57	3.98µM*[single pt active]	12.7%
CC(=O)c1ccc(OCC(O)CN2CCCC(C)C2)cc1 (stereo not given)	8.8%	>57	3.16µM*[single pt active]	13.9%
CCC1CCCCN1S(=O)(=O)c1ccc(C(=O)Nc2nnc(-c3cccs3)o2)cc1 (stereo not given)	u	>57	12.6µM*	-7.7%
CCOC(=O)c1c(NC(=O)c2cc(C3CC3)on2)sc(C(C)=O)c1C	0.5%	>57	-19.6%	5.4%
CC1=C(C(=O)OC(C)C)C(c2cccc(F)c2)n2ncnc2N1 (stereo not given)	u	>57	3.98µM*[single pt active]	13.7%
COc1cc(OC)c(C2CC(=O)N3CN(C)CSC3=C2C#N)cc1OC (stereo not given)	-22.6%	>57	3.98µM*[single pt active]	9.3%
N[C@@H](Cc1ccc(O)c(O)c1)C(=O)O	-10.0%[3.58 µM]	>57	-10.6%[12.8 µM]	1.0%[12.8 µM]
O=[N+]([O-])c1ccc(Cl)c(CNc2ncnc3c2ncn3[C@@H]2CCCCO2)c1	u	>57	12.5%[5.75 µM]	-2.8%[5.75 µM]
Cc1ccc(N2C(=O)c3ccccc3C2Nc2cccnc2)nc1 (stereo not given)	-6.6%	>57	3.98µM*[single pt active]	10.9%
O=C(O)CCC/C=C\C[C@H]1[C@@H](/C=C\[C@@H](O)C2Cc3ccccc3C2)[C@H](F)C[C@H]1O	5.5%	>57	14.0%	0.3%
CC(C)(C)CC(C)(C)c1cc(O)c(O)c(CN2CCCCC2)c1	-19.7%[8 µM]	>57	-5.9%[5.75 µM]	-7.0%[5.75 µM]
O[Si@](CCCN1CCCCC1)(c1ccc(F)cc1)C1CCCCC1	-2.5%	>57	35.7%	2.3%
CCCCN(CC)CCNc1c(NC2CCN(C(=O)OCC)CC2)c(=O)c1=O	-16.1%	>57	3.98µM*[single pt active]	13.7%
SMILES	Anthrax LT inh	SmPrx2 inh	AmpC nodet inh	AmpC det inh
Cc1onc(-c2c(F)cccc2Cl)c1C(=O)N[C@@H]1C(=O)N2[C@H]1SC(C)(C)[C@H]2C(=O)O	u	>57	0.0251µM*	0.0398µM*
COc1ccc(-c2nc(CS(=O)CC(=O)NCc3ccco3)c(C)o2)cc1 (stereo not given)	5.0%	>57	3.98µM*[single pt active]	9.9%
O=C(c1ccco1)N1CCCC(c2nc(-c3ccc(S(=O)(=O)NCc4ccccc4)cc3)no2)C1 (stereo not given)	12.6µM*	>57	0.8%	-3.9%
C[C@H](CN(C)C)C(C#N)(c1ccccc1)c1ccccc1	-0.4%[8 µM]	>57	15.0%[5.75 µM]	-2.2%[5.75 µM]
COc1cccc2c1C(=O)c1c(O)c3c(c(O)c1C2=O)C[C@](O)(/C(C)=N\O)C[C@@H]3O[C@H]1C[C@H](N)[C@@H](O)[C@H](C)O1	2.0%[8 µM]	>57	23.0%[5.75 µM]	1.6%[5.75 µM]
CN(C)CCCO[C@H]1[C@H]([C@H](O)CO)O[C@H]2OC(C)(C)O[C@@H]21	1.8%	>57	-3.7%	-0.7%
CCN1CCCC1CNC(=O)c1cc2c(-c3cccc(OC)c3)nn(C)c2s1 (stereo not given)	15.8µM*	>57	55.3%	-3.3%
CCCN1CCc2cccc3c2[C@@H]1Cc1ccc(O)c(O)c1-3	-3.0%	>57	-7.2%	-0.6%
C=CCn1c2ccccc2c2nnc(SCCCn3c(=O)[nH]c4ccccc43)nc21	6.31µM*	x	20.6%	-3.5%
COc1ccc2c(c1)c(CC(=O)O)c(C)n2C(=O)c1ccc(Cl)cc1	u	>57	-0.9%	3.3%
